The whole screen tested about 420,000 compounds, of which about 64,000 (15%) were called active. Not shown: some 27% with an inconclusive outcome. Calls follow the shape of the dose curve; as a rule, active = well fitted inhibition curve with a large enough effect; inconclusive = small, poorly fitted or top-dose-only effect; inactive = flat fitted curve, though single readings scatter. These entries were drawn from the full list.
% is scaled to controls: 0 for no effect and ±100 for the full control effect; potency is read from the fitted curve at half-maximal effect.

The nature of this experiment: qHTS for Inhibitors of human tyrosyl-DNA phosphodiesterase 1 (TDP1): qHTS in cells in absence of CPT. Also: nearly all actives have a fitted effect of over 55% in size. The settings on record: DT40 Tdp1-/- hTDP1 cells, no CPT, ATP luminescence, 48 h; activity change, negative = growth inhibition: at 46.2 µM (top of the series). The source says:
Human tyrosyl-DNA phosphodiesterase 1 (TDP1) is a novel repair gene, and we propose to use it as a new target for anticancer drug development. TDP1 is not an essential protein, but under treatment with topoisomerase I poison (camptothecin: CPT), TDP1 works as a critical factor for cell survival. To directly identify novel TDP1 inhibitors active in a cellular environment, we have knocked-out the Tdp1 gene in chicken DT40 cells (Tdp1-/-) and generated a complemented counterpart cells that contains a stable transfection of the human TDP1 gene (Tdp1-/-;hTDP1 cells). For the primary screen, Tdp1-/-;hTDP1 cells will be exposed to small molecules in the presence or absence of CPT, and their growth kinetics will be evaluated after 48 hours by measuring ATP activity. […] The hit compounds will then be evaluated in the presence or absence of CPT using Tdp1-/- cells. […] In tertiary assays, biochemical gel-based assays will be used to assess whether the hit compounds specifically target TDP1.
To this end, we have screened this cell line against the MLSMR in two primary screens. In one screen we add CPT and in the other we screen in the absence of CPT; this AID represents the screen where CPT was absent.
NIH Chemical Genomics Center [NCGC]
NIH Molecular Libraries Probe Centers Network [MLPCN]
Assay Submitter (PI): Yves Pommier, NCI
DT40-hTDP1 cells without 20 nM Camptothecin (add 20 microL of DMSO in 1 L of cell culture medium) were dispensed at 400 cells/5microL/well in tissue culture treated 1536-well white wall/solid bottom assay plates (Greiner Bio-One North America, NC, U.S.A.) using a Multidrop Combi 8 channel dispenser (Thermo Fisher, Waltham, MA, USA). 23 nL compounds and controls were transferred using the pin tool (Kalypsys, San Diego, CA, USA) to the assay plates. The assay plates were then incubated at 37 masculineC for a minimum 48 hr. Three microL of Cell Titer Glo solution was added to the plates and incubated at RT in dark for 30 min. Luminescence was read using ViewLux (Perkin Elmer) with 1 sec exposure slow speed, high gain and 2x binning.
In general terms: In qHTS, concentration-response curves come from the screen itself.
In the case of `Cc1nn(CC(=O)N2CCN(c3cccc(C(F)(F)F)c3)CC2)c(=O)c2cc3sccc3n12`, the “activity change, negative = growth inhibition” value was -19.1% (inactive).
For the molecule `COc1ccc(-c2nnn(CC(=O)N(CCO)C(C(=O)NC3CCCC3)c3ccc(F)cc3)n2)cc1` (stereo unspecified), the “activity change, negative = growth inhibition” value was -22.1% (inactive).
On the same count and under the same terms, with `CCOc1ccc(CNC(=O)c2ccc3c(c2)nnn3C2CCCC2)cc1` the figure was -25% (inactive); with `Cc1ccc(O)c(NC(=O)COc2cc(C)ccc2C)c1`, -27.4% (inactive); with `COc1ccc(C2c3c(C)nn(-c4ccccc4)c3NC(=O)N2c2ccccc2)cc1` (stereo unspecified), -26.9% (inactive).
Turning to `CC(=O)c1ccc(-c2cnc3c(NC=O)cc(-c4cccc(NS(C)(=O)=O)c4)cn23)cc1`, the Potency is 20.6 µM (active).
As for `NC(=O)C1(N2CCCC2)CCN(Cc2ccccc2)CC1`, the “activity change, negative = growth inhibition” value was 1.08% (inactive).
The same measure, in the same setting: with `C=CCOc1ccc(/C=N/n2cncn2)cc1OC` the figure was -10.4% (inactive); with `COc1ccc(-c2cc(C)nc3nc(N)nn23)cc1`, -2.44% (inactive).
Same read-out and setting: in the case of `O=C(O)CCN(Cc1ccccc1)S(=O)(=O)c1c(Cl)cccc1Cl` it was 12.7% (inactive).
Same read-out and setting: with `Cc1cc(F)ccc1NC(=O)C(C)n1c2ccccc2c2nc(=O)cc(C)n21` (stereo unspecified) the figure was -0.709% (inactive).
Take `COc1ccccc1-c1nnc(NC(=O)c2cccc(N3C(=O)CCC3=O)c2)o1`: the “activity change, negative = growth inhibition” value was 7.07% (inactive).
Still for that read-out and setting: in the case of `CCCCC(NC(=O)c1cccc(Br)c1)C(=O)O` (stereo unspecified) it was 1.16% (inactive); in that of `C=CCOc1ccc(C(=O)Nc2ccccc2C(=O)N2CCCC2)cc1`, -21% (inactive).
The same measure, in the same setting: with `O=C(O)CCC(=O)O` the figure was 0.325% (inactive); with `CC/C=C/C(=O)N1CC2(CC(c3cccc(NC(=O)CC)c3)=NO2)C[C@H]1C(N)=O` (stereo partly specified), -14.1% (inactive).
Still for that read-out and setting: in the case of `Cc1cc(C)cc(OCc2nnc(SCC(=O)Nc3ccccc3)o2)c1` it was -0.595% (inactive); in that of `O=C1CCCC(O)=C1C=NCCc1ccccc1`, -2.41% (inactive).
Regarding `Cc1ccc2nc(/C(C#N)=C/c3ccccc3F)[nH]c2c1`, the Potency was 18.4 µM (active).
The same measure, in the same setting: in the case of `CCn1c(/C=N/NC(=O)c2ccc(OC)cc2)nc2ccccc21` it was 16.4 µM (active).
On to `Cc1ccc(S(=O)(=O)N2CCN(C(=O)COC(=O)c3c(C)cc(C)cc3C)CC2)c(C)c1`, for which the Potency is 10.3 µM (active).
With `Cc1cc(C)cc(CN2CCc3nnc(C(NS(C)(=O)=O)C(C)C)n3CC2)c1` (stereo unspecified), the “activity change, negative = growth inhibition” value is -16.9% (inactive).
Same read-out and setting: in the case of `CC(=O)Nc1c(-c2ccc(C)cc2)nc2ccc(Cl)cn12` it was 17.1% (inactive); in that of `CCOC(=O)Cn1nnnc1C`, -9.63% (inactive); in that of `Cc1ccc(CCCOC(=O)C[N+]2(C)CCCC2)cc1`, -12.4% (inactive).
Still for that read-out and setting: in the case of `Cc1onc(C(=O)NN)c1C(=O)N1CCN(C(c2ccccc2)c2ccccc2)CC1` it was -18.3% (inactive).
Turning to `O=C(c1ccccc1-c1ccccc1)N1CCOCC1`, the “activity change, negative = growth inhibition” value was -4.8% (inactive).
The same measure, in the same setting: in the case of `CCNC(=O)CN(c1ccc(C)cc1)S(=O)(=O)c1ccc(SC)cc1` it was -23.1% (inactive).
Turning to `COc1ccc2nc(N3C(=O)C(O)=C(C(=O)c4ccco4)C3c3ccco3)sc2c1` (stereo unspecified), the “activity change, negative = growth inhibition” value is -10.9% (inactive).
Same read-out and setting: in the case of `COCCCN1C(=O)C(=O)/C(=C(/O)c2ccc3c(c2)CC(C)O3)C1c1cccnc1` (stereo unspecified) it was -3.28% (inactive); in that of `CN1CCC(=NNC(=O)c2ccc(N(Cc3ccc(Cl)cc3)S(C)(=O)=O)cc2)CC1`, -7.52% (inactive).
Consider `CC(C)CCn1c(=O)c2c(nc3n2CCCN3Cc2ccccc2)n(C)c1=O`, for which the Potency is 20.6 µM (active).
With `O=c1oc2ccccc2c(=O)c2ccccc12`, the “activity change, negative = growth inhibition” value was -0.558% (inactive).
The same measure, in the same setting: in the case of `Oc1ccc(/C=N/NC2=NCCCCC2)c(O)c1` it was 4.82% (inactive); in that of `O=C(NNC(=O)c1ccc(-c2ccccc2)cc1)Nc1ccccc1`, -14.5% (inactive).
For `C/C=C/NNC(=O)Cc1ccc(OC)cc1`, the Potency was 5.62 µM (active).
Consider `O=C(Cn1nnc(-c2ccccc2)n1)NCc1ccc2c(c1)OCO2`, for which the “activity change, negative = growth inhibition” value is -21.4% (inactive).
On the same count and under the same terms, in the case of `CCN(CC(=O)NCc1cccs1)C(=O)c1ccc(OC)c(S(=O)(=O)N2CCOCC2)c1` it was -13.2% (inactive).
On the same count and under the same terms, in the case of `O=C(COC(=O)/C=C/c1nc2ccccc2s1)Nc1ccccc1Oc1ccccc1` it was -27% (inactive); in that of `COc1ccccc1CNCc1cccs1`, -9.52% (inactive); in that of `COc1ccccc1-c1noc(CSc2nc(C)cc(=O)[nH]2)n1`, -1.42% (inactive).
Regarding `O=C(Nc1ccncc1)c1cc2ccccc2o1`, the Potency was 8.2 µM (active).
With `COc1cccc(CNc2nccn(-c3ccc(OC)c(OC)c3)c2=O)c1`, the “activity change, negative = growth inhibition” value is -13.9% (inactive).
On the same count and under the same terms, with `C=CCn1c(COc2ccccc2)nnc1SCC(=O)NCC(=O)OCC` the figure was -27.1% (inactive); with `Cc1cccc(OCCC(=O)OCc2csc(CC(=O)Nc3ccccc3C)n2)c1`, 0.189% (inactive).
For `CC1CCC(N2CC(=O)N(CCC3=CCCCC3)C(c3ccc(F)cc3)C2=O)CC1` (stereo unspecified), the Potency is 10.3 µM (active).
Consider `Nc1ccc(/C=C/c2ccnc3ccccc23)c([N+](=O)[O-])c1`, for which the Potency is 10 µM (active).
As to `CC(=O)Nn1cc2c(=O)n(C)c(=O)n(C)c2c1`, the “activity change, negative = growth inhibition” value is -1.04% (inactive).
On the same count and under the same terms, in the case of `O=C(c1cc(-c2cccs2)on1)N1CCCCC1` it was -7.2% (inactive); in that of `COc1cccc(C(=O)NNC(=O)/C=C/c2ccccc2)c1`, 19.2% (inactive); in that of `COc1cc(NS(=O)(=O)c2cccs2)cc(OC)c1`, -16.9% (inactive).
